According to PubChem BioAssay (NCI):
About 79,000 compounds went through this panel and 15% of them were active in at least one assay; those are over-represented in the sample as a whole. Activity calls are given as the source filed them. No stated cut-off is given here; in the data, active means growth inhibition above about 70%; inactive means the rest.

Experiments:
[1] = NCI Yeast Anticancer Drug Screen. Data for the rad52 strain (AID 147);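 further: 0% = growth of vehicle-treated control cultures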; conditions: S. cerevisiae rad52 mutant growth inhibition, hits give high values
Method in brief: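 DNA repair-defective yeast; compound exposure; growth scored against vehicle controls.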

[2] = NCI Yeast Anticancer Drug Screen. Data for the wt1 strain (AID 149);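 further: 0% = growth of vehicle-treated wt1 cultures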; conditions: S. cerevisiae wt1 strain (SPY 50644) growth inhibition, hits give high values
Method in brief: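 wt1 yeast, compound-treated; % growth inhibition vs vehicle control.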

[3] = NCI Yeast Anticancer Drug Screen. Data for the rad50EPP+ strain (AID 151);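 further: 0% = growth of vehicle-treated control cultures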; conditions: S. cerevisiae rad50 mutant strain, hits give high values
Method in brief: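 rad50EPP+ yeast treated with test compounds. Readout: growth vs vehicle control.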

[4] = NCI Yeast Anticancer Drug Screen. Data for the rad50 strain (AID 155);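 further: 0% = growth of vehicle-only cultures of the same strain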; conditions: S. cerevisiae rad50 strain growth inhibition, hits give high values
Method in brief: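 Genetically altered yeast (DNA repair pathway); compound treatment; growth inhibition vs vehicle ctrl.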

[5] = NCI Yeast Anticancer Drug Screen. Data for the mec2-1 strain (AID 157); conditions: S. cerevisiae mec2-1 strain, hits give high values
Method in brief: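 Growth inhibition is read against vehicle-treated controls after compound exposure of the mec2-1 yeast strain, which is defective in DNA damage repair or cell cycle control.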

[6] = NCI Yeast Anticancer Drug Screen. Data for the rad14 strain (AID 159);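 further: 0% = growth of vehicle-treated control cultures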; conditions: S. cerevisiae rad14 strain growth inhibition, hits give high values
Method in brief: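 Test compounds were applied to a repair-deficient yeast strain. Its growth was then compared with that of cultures given vehicle alone, and inhibition was expressed relative to those controls.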

[7] = NCI Yeast Anticancer Drug Screen. Data for the sgs1 mgt1 strain (AID 161);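 further: 0% = growth of cultures given vehicle only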; conditions: S. cerevisiae sgs1 mgt1 strain, hits give high values
Method in brief: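 Percent growth inhibition was derived by comparing compound-exposed mutant yeast with vehicle-exposed cultures. The strain carries alterations in DNA damage repair.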

[8] = NCI Yeast Anticancer Drug Screen. Data for the CLN2oe strain (AID 163);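 further: 0% = growth of vehicle-only control cultures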; conditions: S. cerevisiae CLN2oe strain, hits give high values
Method in brief: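 Compound-treated yeast; growth vs vehicle ctrl = % inhibition. Genetically altered strain (cell-cycle control).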

[9] = NCI Yeast Anticancer Drug Screen. Data for the cln2 rad14 strain (AID 165);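 further: 0% = growth equal to vehicle treated cultures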; conditions: S. cerevisiae cln2 rad14 strain, hits give high values
Method in brief: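 Growth inhibition, relative to vehicle-treated controls, is the read-out. The test organism is a yeast strain with defined genetic alterations, cln2 rad14.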

[10] = NCI Yeast Anticancer Drug Screen. Data for the bub3 strain (AID 167); conditions: S. cerevisiae bub3 mutant strain, hits give high values
Method in brief: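 Yeast carrying a defined mutation is treated with each compound, and growth is compared with that of vehicle-exposed cells to give inhibition.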

[11] = NCI Yeast Anticancer Drug Screen. Data for the mlh1 strain (AID 171);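 further: 0% = growth of vehicle-treated control cultures of the same strain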; conditions: S. cerevisiae mlh1 strain growth inhibition, hits give high values
Method in brief: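 Compounds are applied to a genetically altered yeast strain, and its growth is compared with that of vehicle-treated cultures to give percent inhibition.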

[12] = NCI Yeast Anticancer Drug Screen. Data for the mlh1 rad18 strain (AID 175); conditions: S. cerevisiae mlh1 rad18 strain growth inhibition, hits give high values
Method in brief: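 Cells of a genetically altered yeast strain, deficient in DNA damage repair, were treated with compound. Their growth was then compared with that of vehicle-treated cultures to give inhibition.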

[13] = NCI Yeast Anticancer Drug Screen. Data for the rad18 strain (AID 177); conditions: S. cerevisiae rad18 mutant growth inhibition, hits give high values
Method in brief: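 Compounds are applied to a repair-deficient yeast strain, and growth is compared with that of vehicle-treated cultures to give percent inhibition.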

[14] = NCI Yeast Anticancer Drug Screen. Data for the mgt1 strain (AID 153); conditions: S. cerevisiae mgt1 mutant growth inhibition, hits give high values
Method in brief: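 Growth inhibition relative to vehicle controls was scored for the mgt1 yeast strain after compound exposure.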

[15] = NCI Yeast Anticancer Drug Screen. Data for the wt2 strain (AID 169);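 further: 0% = growth of vehicle-treated yeast cultures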; conditions: S. cerevisiae wt2 strain growth inhibition, hits give high values
Method in brief: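 Compound exposure of yeast; growth compared with vehicle controls; inhibition reported.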

[16] = NCI Yeast Anticancer Drug Screen. Data for the sgs1 strain (AID 173);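 further: 0% = growth of vehicle-only control cultures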; conditions: S. cerevisiae sgs1 mutant, hits give high values
Method in brief: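 Compounds applied to genetically altered yeast; growth compared with vehicle-treated cultures to give % inhibition.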

[17] = at 5.0 µM (retest, dose inferred, filed as 0.5)
[18] = at 50.0 µM (retest, dose inferred, filed as 5.0)

Measured: growth inhibition

COC(=O)c1oc([N+](=O)[O-])c(Cl)c1Cl
inactive: [1]; at 3.7 µM 66% | [2]; at 1.2 µM 26% | [2]; at 3.7 µM 22% | [2]; at 11.0 µM 39% | [4]; [17] 21% | [5]; [17] 35% | [7]; [17] 36% | [8]; at 3.7 µM 45% | [9]; [17] 10% | [10]; at 3.7 µM 41% | [10]; [17] 47% | [10]; at 11.0 µM 34% | [11]; at 3.7 µM 62% | [12]; [17] 58%
active: [1]; at 1.2 µM 78% | [1]; at 11.0 µM 71% | [1]; at 33.0 µM 95% | [1]; at 100.0 µM 99% | [2]; at 33.0 µM 89% | [2]; at 100.0 µM 99% | [3]; at 1.2 µM 95% | [3]; at 3.7 µM 93% | [3]; at 11.0 µM 93% | [3]; at 33.0 µM 98% | [3]; at 100.0 µM 98% | [4]; at 1.2 µM 95% | [4]; at 3.7 µM 79% | [4]; at 11.0 µM 86% | [4]; at 33.0 µM 96% | [4]; [18] 99% | [4]; at 50.0 µM 97% | [4]; at 100.0 µM 98% | [5]; at 1.2 µM 94% | [5]; at 3.7 µM 70% | [5]; at 11.0 µM 73% | [5]; at 33.0 µM 99% | [5]; [18] 100% | [5]; at 50.0 µM 99.7% | [5]; at 100.0 µM 99% | [6]; at 1.2 µM 99% | [6]; at 3.7 µM 71% | [6]; at 11.0 µM 90% | [6]; at 33.0 µM 99% | [6]; at 100.0 µM 99% | [7]; [18] 99% | [7]; at 50.0 µM 99% | [8]; at 1.2 µM 98% | [8]; at 11.0 µM 79% | [8]; at 33.0 µM 92% | [8]; at 100.0 µM 99% | [9]; [18] 99% | [9]; at 50.0 µM 98.5% | [10]; at 1.2 µM 71% | [10]; at 33.0 µM 97% | [10]; [18] 100% | [10]; at 50.0 µM 99.2% | [10]; at 100.0 µM 98% | [11]; at 1.2 µM 77% | [11]; at 11.0 µM 78% | [11]; at 33.0 µM 99% | [11]; at 100.0 µM 99% | [12]; [18] 99% | [12]; at 50.0 µM 99.5% | [13]; at 1.2 µM 93% | [13]; at 3.7 µM 92% | [13]; at 11.0 µM 89% | [13]; at 33.0 µM 98% | [13]; at 100.0 µM 99%

O=c1[nH]cc(/C=N\Nc2ccccc2)c(=O)[nH]1
active: [9]; at 50.0 µM 73.8% | [10]; at 50.0 µM 82.9% | [12]; [18] 81% | [12]; at 50.0 µM 84.5% | [13]; at 11.0 µM 73% | [13]; at 33.0 µM 88% | [13]; at 100.0 µM 89%
inactive: [1]; at 1.2 µM 1% | [1]; at 3.7 µM 6% | [1]; at 11.0 µM 36% | [1]; at 33.0 µM 56% | [1]; at 100.0 µM 63% | [2]; at 1.2 µM 3% | [2]; at 3.7 µM 6% | [2]; at 11.0 µM 37% | [2]; at 33.0 µM 57% | [2]; at 100.0 µM 49% | [14]; at 1.2 µM 3% | [14]; at 3.7 µM -2% | [14]; at 11.0 µM 21% | [14]; at 33.0 µM 31% | [14]; at 100.0 µM 46% | [4]; at 1.2 µM 3% | [4]; at 3.7 µM 17% | [4]; [17] -11% | [4]; at 11.0 µM 31% | [4]; at 33.0 µM 49% | [4]; [18] 40% | [4]; at 50.0 µM 61.9% | [4]; at 100.0 µM 60% | [5]; at 1.2 µM 0% | [5]; at 3.7 µM -2% | [5]; [17] -3% | [5]; at 11.0 µM 27% | [5]; at 33.0 µM 31% | [5]; [18] 15% | [5]; at 50.0 µM 52.4% | [5]; at 100.0 µM 21% | [7]; [17] -1% | [7]; [18] 67% | [7]; at 50.0 µM 60.9% | [8]; at 1.2 µM -3% | [8]; at 3.7 µM 6% | [8]; at 11.0 µM 32% | [8]; at 33.0 µM 43% | [8]; at 100.0 µM 48% | [9]; [17] -29% | [9]; [18] 29% | [10]; at 1.2 µM 9% | [10]; at 3.7 µM 1% | [10]; [17] 7% | [10]; at 11.0 µM 27% | [10]; at 33.0 µM 39% | [10]; [18] 50% | [10]; at 100.0 µM 40% | [15]; at 1.2 µM 0% | [15]; at 3.7 µM 8% | [15]; at 11.0 µM 51% | [15]; at 33.0 µM 57% | [15]; at 100.0 µM 55% | [11]; at 1.2 µM -3% | [11]; at 3.7 µM 5% | [11]; at 11.0 µM 17% | [11]; at 33.0 µM 28% | [11]; at 100.0 µM 39% | [16]; at 1.2 µM 3% | [16]; at 3.7 µM 8% | [16]; at 11.0 µM 41% | [16]; at 33.0 µM 62% | [16]; at 100.0 µM 66% | [12]; [17] -3% | [13]; at 1.2 µM 5% | [13]; at 3.7 µM 28%

S=c1nc(Cl)cc2[nH]c(Cl)cn12
inactive: [1]; at 1.2 µM 2% | [1]; at 3.7 µM 6% | [1]; at 11.0 µM 14% | [1]; at 33.0 µM 43% | [2]; at 1.2 µM -3% | [2]; at 3.7 µM -3% | [2]; at 11.0 µM -2% | [2]; at 33.0 µM 13% | [2]; at 100.0 µM 42% | [3]; at 1.2 µM 4% | [3]; at 3.7 µM 18% | [3]; at 11.0 µM 44% | [4]; at 1.2 µM 7% | [4]; at 3.7 µM 9% | [4]; [17] -132% | [4]; at 11.0 µM 27% | [5]; at 1.2 µM 3% | [5]; at 3.7 µM 4% | [5]; [17] -46% | [5]; at 11.0 µM 13% | [5]; at 33.0 µM 24% | [5]; [18] -8%
active: [1]; at 100.0 µM 93% | [3]; at 33.0 µM 89% | [3]; at 100.0 µM 98% | [4]; at 33.0 µM 73% | [4]; [18] 75% | [4]; at 50.0 µM 78.8% | [4]; at 100.0 µM 98% | [5]; at 50.0 µM 82.5%
